# Results: the supplement of paper PMC12636033
# ± gives the standard deviation of the averaged measurements. The full ranking holds about 33,000 sequences; the median of “E-score (rank enrichment, -0.5 to 0.5)” is about -0.0043, and the highest 2% start at about 0.24. The entries come from a sample that favours the highest values as a whole.
# System: 2Sp-muMax20 (muMax20 with two 2,6-bis(methyl)pyridine Cys staples)
# Experiment: PBM 8-mer E-score (E-score (rank enrichment, -0.5 to 0.5)); higher = stronger preferential binding
# Protocol: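 Protein binding microarray (universal PBM chip covering all 10-mers in fixed probe flanks) with chemically synthesized human Max(13-93) bHLH-LZ analogs (not full-length Max) bearing noncanonical residues (hArg, Tha, Aib, Nle at 65) and aromatic Cys staples. Read-out per 8-mer (and its reverse complement): E-score (rank-based enrichment, -0.5 to 0.5) and Z-score of median probe intensity.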
row,Sequence,PBM 8-mer E-score
1,ACCCACGA,-0.0222 ± 0.03
2,AATCATGG,0.129 ± 0.0058
3,CACCAACA,0.106 ± 0.0083
4,CTTCTACA,-0.0255 ± 0.032
5,AAATCCAA,0.0276 ± 0.05
6,CCTCAAGA,0.175 ± 0.069
7,AAGGCTAA,0.0957 ± 0.095
8,ACATACAG,0.191 ± 0.11
9,CTGTCATA,0.179 ± 0.043
10,AATGCATA,0.16 ± 0.074
11,CACCGCGG,-0.121 ± 0.021
12,AACTATTA,0.169 ± 0.027
13,GACCCATA,0.188 ± 0.032
14,GCTTAGTA,0.0418 ± 0.019
15,CTGTAATA,0.134 ± 0.074
16,ATAATACG,0.177 ± 0.032
17,CATGATAA,0.267 ± 0.065
18,ATGCGATC,0.00891 ± 0.016
19,AGCTTATA,0.249 ± 0.15
20,ATTAATCC,0.0916 ± 0.0058
21,ACACTTCG,-0.0252 ± 0.098
22,GCAGACGC,-0.0631 ± 0.015

row,Sequence,PBM 8-mer E-score
1,AAAGTACC,0.17 ± 0.02
2,ACGCGTGA,0.25 ± 0.0042
3,ATATAACG,0.302 ± 0.039
4,AAAGTATA,0.236 ± 0.03
5,CATGCGAC,0.308 ± 0.019
6,CCTCAAAG,-0.168 ± 0.0062
7,AACTACAG,-0.122 ± 0.011
8,TCATAGCA,0.159 ± 0.02
9,CTCTTCCC,-0.062 ± 0.011
10,ATGCGCAC,0.195 ± 0.071
11,AACTGATG,-0.0947 ± 0.093
12,ACATACGC,0.0353 ± 0.028
13,AGTAACAG,0.09 ± 0.031
14,ATATAAAC,0.315 ± 0.054
15,ATAGTAAA,0.274 ± 0.033
16,CACGCGCG,0.261 ± 0.051
17,AACGTTGG,-0.0574 ± 0.07
18,GGGGTGAC,0.0455 ± 0.096
19,AATAAAAG,0.25 ± 0.074
20,ACCCCTGG,-0.144 ± 0.039
21,CCACGCGG,0.448 ± 0.016
22,AAGCACTA,0.0985 ± 0.0016

row,Sequence,PBM 8-mer E-score
1,GCACGTCC,-0.107 ± 0.035
2,CTTGTATA,0.17 ± 0.0046
3,GCACATAA,0.121 ± 0.02
4,CATTCTAA,0.00098 ± 0.075
5,CGCAAGAC,-0.023 ± 0.0044
6,ATAGCATC,0.118 ± 0.015
7,GCTTTTTA,0.303 ± 0.013
8,AAGAATCA,0.116 ± 0.04
9,GCTGTATA,0.25 ± 0.021
10,ACACCATC,0.0694 ± 0.0049
11,CCCGTCCC,-0.0481 ± 0.028
12,CTTGCGCA,0.266 ± 0.0099
13,GTATTAGA,0.182 ± 0.073
14,CACTATAC,0.25 ± 0.013
15,CAAATGGC,-0.0435 ± 0.002
16,ACCACTTC,0.0215 ± 0.0022
17,ATGCGCCG,-0.102 ± 0.045
18,TATCAGGA,0.0871 ± 0.048
19,AAAAGCTG,0.272 ± 0.0057
20,GCATCATA,0.169 ± 0.0065
21,ATATTACA,0.157 ± 0.058
22,AGTAATAC,-0.0935 ± 0.039

row,Sequence,PBM 8-mer E-score
1,AACACACG,0.0266 ± 0.031
2,AAATATAG,0.148 ± 0.036
3,CCATAGCA,0.135 ± 0.0028
4,CGCTCCTA,-0.177 ± 0.024
5,ACACGCGC,0.118 ± 0.046
6,AGCACATC,0.0563 ± 0.062
7,CATATTGG,0.251 ± 0.0054
8,CTAAATAC,0.249 ± 0.037
9,AACACGCG,0.213 ± 0.0048
10,GACCGACA,-0.18 ± 0.052
11,AGTCTAAA,-0.14 ± 0.013
12,GACTACTA,0.12 ± 0.12
13,CACGTGTC,0.377 ± 0.036
14,AGCAAGAT,-0.0742 ± 0.058
15,GGGCAAAC,-0.0742 ± 0.046
16,GCGATCGC,0.241 ± 0.049
17,GAAACATA,0.254 ± 0.015
18,GGCTCAAC,-0.0877 ± 0.06
19,CTGTATCA,-0.0346 ± 0.018
20,ACATATAC,0.158 ± 0.072
21,CCGTCGAG,-0.0626 ± 0.0034
22,AAACGTGT,0.077 ± 0.06

row,Sequence,PBM 8-mer E-score
1,ATTATACA,0.0914 ± 0.033
2,GTGGGCCA,-0.0973 ± 0.051
3,ACTTGGCG,-0.143 ± 0.14
4,CCAATCCA,0.00702 ± 0.16
5,CATGGGCG,-0.0275 ± 0.017
6,CATGCGAG,0.165 ± 0.062
7,ATGACTTA,0.0917 ± 0.049
8,CAAGCTGA,0.0436 ± 0.058
9,AATGACAA,0.179 ± 0.025
10,ATGTTTGA,0.176 ± 0.031
11,AACACATA,0.257 ± 0.046
12,ACCCCTTC,0.273 ± 0.015
13,ATTTAATA,0.243 ± 0.0082
14,CAGCGTGG,0.039 ± 0.028
15,AGGACTCA,0.0578 ± 0.11
16,GCCAATGA,0.00492 ± 0.00047
17,AGCTACGC,0.0669 ± 0.0082
18,GGACTATA,0.129 ± 0.085
19,CGAATTGA,0.141 ± 0.014
20,GAGTCTAC,-0.125 ± 0.044
21,CATGTACA,0.143 ± 0.1
22,ACAAGATG,0.115 ± 0.02
